# Screening data (PubChem)
# Rows were chosen to be rich in hits. Some 3% of all compounds tested hit in one or more screens of this group.
# OvCa metastasis – ovarian cancer metastasis inhibition, 3D TME model. SKOV3ip1-GFP adhesion/invasion on 3D omental model, fluorescence. Potency, µM (titrated, usually from 45.8 µM), usual class: inhibitors. actives 0.1% (n = 46,000). AID 1963576; further: nearly all actives have a fitted effect of over 65% in size
#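 A 3D layer of primary human omental fibroblasts, mesothelial cells, fibronectin and collagen I, grown 48 hr, received SKOV3ip1-GFP cells in serum-free medium plus compounds at 0.36-46 umol/L. After 2 hr RT and 16 hr 37 C, fixed adherent GFP cells were counted; normalized to DMSO and tomatine.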
# S16 viability – S16 Schwann cell cytotoxicity | S16 Pmp22-F2sN Schwann cells viability, CellTiter-Glo, 24 h | Potency, µM (titrated, usually from 57.5 µM), usual class: cytotoxic | actives 0.48% (n = 43,000); further: nearly all actives have a fitted effect of over 65% in size
#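 Luminescence from CellTiter-Glo, read by CCD camera after a 15 min room-temperature incubation, served as the viability signal. Reporter Schwann cells (S16 Pmp22-F2sN) had been treated with pin-transferred compounds for 24 h at 37C.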
# p53null 39C tox – kills p53 null cells at the nonpermissive temperature | H1299 p53-null (neo) cells, 39C, ATPlite viability, 24 h | Potency, µM (series often up to 46.1 µM), hits mostly cytotoxic | actives 0.97% (n = 55,000) | AID 904; further: nearly all actives have a fitted effect of over 50% in size
#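 Temperature-shift cytotoxicity format: compound titrations on p53-null or A138V-expressing H1299 cells held 24 hr at 39C, cell ATP then measured, AC50 from Hill model.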
# PMP22 txn prim – PMP22 gene transcription modulation; S16 Pmp22-F2sN Schwann cells (luciferase reporters placed in the Pmp22 gene), FLuc/NLuc coincidence luminescence, 24 h; Potency, µM (titrated, usually from 57.5 µM), hits mostly inhibitors; actives 2% (n = 43,000); active means clear falling dose curves in both reporters; inconclusive means both reporters move, but less clearly or upward; inactive means either reporter flat; the % is the NLuc reporter signal
#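 Schwann cells carrying the coincidence reporter were exposed to library compounds for 24 h at 37C, then lysed and read for FLuc and, after quenching, NLuc luminescence on a CCD imager.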
# p53null 32C tox – kills p53 null cells at the permissive temperature | H1299-neo p53 null cells, ATP luminescence, 24 h, 32C | Potency, µM (doses to about 46.1 µM), hits mostly cytotoxic | actives 0.62% (n = 55,000) | AID 903; further: nearly all actives have a fitted effect of over 55% in size
#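 H1299-neo (p53 null) cells, 600/well, treated 24 h at 32C with compound up to 46 uM; ATPlite luminescence viability, normalized to DMSO and 100 uM tamoxifen; AC50 by Hill fit.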
# mTORC1 inh – mTORC1 pathway inhibition measured by phospho-rpS6 | Tsc2-/- p53-/- MEF, phospho-rpS6 immunofluorescence/PI, 24 h | Potency, µM (highest dose often 38.3 µM), usual class: inhibitors | actives 0.78% (n = 44,000); further: nearly all actives have a fitted effect of over 50% in size
#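 Immunofluorescence of rpS6 phosphorylation in Tsc2-/-, p53-/- MEFs after 24 h compound exposure, normalized to propidium iodide signal. Activity is expressed as % positive cells, thresholded with 7.5 nM rapamycin.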
# Hits are given with their value; 0 = inactive; ? = inconclusive; - = no result given; [ ] = remark or other dose. Unless noted, the call rests on the fitted dose curve; in most records, active means well fitted curve in the direction sought with a large enough effect; inconclusive means small, poorly fitted or top-dose-only effect, or another doubt; inactive means no such curve, though single readings can be large; an effect the other way counts as inactive or inconclusive.
SMILES,OvCa metastasis,S16 viability,p53null 39C tox,PMP22 txn prim,p53null 32C tox,mTORC1 inh
CC1CCN(S(=O)(=O)c2ccc3nc(Nc4cccc(C(F)(F)F)c4)ccc3c2)CC1,0,?,11.2µM,?,0,?
Cc1ccccc1OC(=O)c1cc(-c2ccc3c(c2)OCCO3)on1,0,0,?,0,?,0
CCN1CCN(c2cc(C)c3cc(NC(=O)/C=C/c4cccc(OC)c4OC)ccc3n2)CC1,?,?,?,0,0,?
COc1ccc(C=Cc2cc(OC)c(OC)c(OC)c2)cc1O,0,-,-,-,-,-
Cc1c(Cl)cccc1Nc1sc(C(=O)c2ccccc2)c(N)c1S(=O)(=O)c1ccccc1,0,0,0,0,0,0
Cc1ccc(CN2C(=O)c3ccccc3Sc3ccc(C(=O)NCCCN4CCOCC4)cc32)cc1,0,0,?,?,0,12µM
CC1(C)CCC(CN2CCN(c3ccc(C(=O)NS(=O)(=O)c4ccc(NCC5CCOCC5)c([N+](=O)[O-])c4)c(Oc4cnc5[nH]ccc5c4)c3)CC2)=C(c2ccc(Cl)cc2)C1,0,-,-,-,-,-
Cc1ccc(NC(=O)c2ccccc2O)cc1,-,-,10µM,-,12.6µM,-
COc1ccc(-n2cc(-c3ccc4c(c3)OCO4)n(CC(=O)Nc3cc(Cl)ccc3C)c2=O)cc1,0,?,10µM,?,16µM,0
Fc1ccc(Nc2nc3nonc3nc2Nc2cccc(C(F)(F)F)c2)cc1,0,8.9µM,5.6µM,7.3µM,?,?
CCc1nn(CC(=O)NCc2ccccc2Cl)c(=O)c2cccn12,0,0,16µM,0,0,2.6µM
CC(C)(C)c1cc(NC(=O)Nc2ccc(-c3cn4c(n3)sc3cc(OCCN5CCOCC5)ccc34)cc2)no1,0,-,-,-,-,-
O=C(O)c1ccc2nc(-c3cc4cccc(O)c4oc3=O)[nH]c2c1,0,?,?,0,10µM,0
COc1ccc(CNC(=O)c2cc(-c3ccc(Br)s3)nc3ccccc23)cc1,0,0,?,?,0,0
CN(C)Cc1cccc(N=C(c2ccccc2)c2c(O)[nH]c3cc(C(=O)N(C)C)ccc23)c1,0,-,-,-,-,-
CC1=C(c2ccc(Cl)cc2)S(=O)(=O)NC1=NCc1ccc(C)cc1,0,0,0,0,0,0
O=C(Cn1c(-c2cccs2)cc2ccccc21)NCCCN1CCN(c2ccccc2F)CC1,?,?,0,?,0,0
COc1ccc(Cn2c(C(=O)O)c(CNCc3ccc(SC)cc3)c3ccc(OC)cc32)cc1,0,?,?,?,0,16.5µM
O=C(Nc1ccc(Oc2ccnc3[nH]ccc23)c(F)c1)c1cccn(-c2ccc(F)cc2)c1=O,0,-,-,-,-,-
Cc1cc(C)c(NC(=O)Cn2c(=O)n(Cc3ccc(C(=O)NCc4ccco4)cc3)c(=O)c3sccc32)c(C)c1,0,0,10µM,?,?,0
CS(=O)(=O)N(CC(=O)NCCc1ccccc1)c1cc(C(F)(F)F)ccc1Cl,0,0,0,0,0,6.6µM
CCOc1ccc(CCNCc2c(C(=O)O)n(Cc3ccc(C)cc3)c3cc(OC)ccc23)cc1,0,0,0,?,0,11.7µM
O=C1CC(c2ccccc2)Cc2[nH]c(=O)c(-c3nc(-c4ccc(Cl)c(Cl)c4)cs3)cc21 (centres undefined),0,?,0,0,0,0
CCn1c(-c2nonc2N)nc2cnc(Oc3cccc(NC(=O)c4ccc(OCCN5CCOCC5)cc4)c3)cc21,0,-,-,-,-,-
Cc1ccc(NC(=O)CSc2c3c(nc4ccccc24)CCCC3)cc1F,0,0,22µM,?,0,0
SMILES,OvCa metastasis,S16 viability,p53null 39C tox,PMP22 txn prim,p53null 32C tox,mTORC1 inh
CSc1n[nH]c(NCc2ccc(Cl)cc2)n1,-,-,0,-,0,-
CCN(CCN(C)C)C(=O)C1CCN(S(=O)(=O)c2c(C)noc2/C=C/c2ccccc2F)CC1,0,?,?,?,0,18µM
CCOc1ccc(Nc2nc(-c3c(C)nc4ccccn34)cs2)cc1,0,-,-,-,-,-
COc1cccc(C(=O)CC2(O)C(=O)N(Cc3ccccc3)c3ccccc32)c1 (centres undefined),0,?,0,?,0,15µM
O=C(CSc1nnc(-c2ccc([N+](=O)[O-])cc2)o1)Nc1ccccc1,0,0,6.31µM,0,?,0
Cc1ccc(C)c(N2CCN(C(=O)C(C)n3nc(C)c4sc5ccccc5c4c3=O)CC2)c1 (centres undefined),0,0,0,0,0,0
CCN1CCOC(=O)C1CC(=O)Nc1cc(C)cc(C)c1 (centres undefined),0,?,-,?,-,10µM
OCc1ccccc1O[C@@H]1O[C@H](CO)[C@H](O)[C@H](O)[C@H]1O,0,-,-,-,-,-
OCCCn1c(-c2ccc(F)cc2)csc1=Nc1ccc(F)cc1,0,?,0,?,0[9.22 µM],0
CCn1c(C)cc(/C=C2/SC(=S)NC2=O)c1C,-,-,-,-,17.8µM,-
CCOc1ccc(-c2nc3c(C#N)c[nH]n3c2NC2CCCCC2)cc1,0,0,0,?,0,0
CCC1=Nc2cc(C(=O)NC3CCC(C)CC3)ccc2Sc2ccc(C)cc21 (centres undefined),0,0,0,5.66µM,0,?
N#Cc1ccc(NC(=O)Nc2ccccc2Br)c2n[nH]nc12,0,-,-,-,-,-
CCCOc1cccc(C2c3c(-c4ccccc4O)n[nH]c3C(=O)N2Cc2ccco2)c1 (centres undefined),?,0,17.8µM,?,0,14.7µM
Cn1cncc1[C@@](N)(c1ccc(Cl)cc1)c1ccc2c(c1)c(-c1cccc(Cl)c1)cc(=O)n2C,0,-,-,-,-,-
Cc1ccc(C)c(NC(=O)Cn2nnc(C(=O)NCc3ccco3)c2N)c1,0,?,0,10µM,0,0
COc1ccc(OC)c(NC(=O)c2noc3c2CCCC3)c1,0,0,0,0,0,0
COC(=O)c1ccc(Nc2nc(-c3ccc(C)cc3)nc3ccccc23)cc1,0,0,16µM,0,?,0
